# Bioassay records: PubChem BioAssay, National Center for Advancing Translational Sciences (NCATS)
# IL-1B inflam inh: inhibitors of inflammasome signaling (IL-1 beta secretion) | THP-1 LPS/ATP IL-1B secretion, AlphaLISA, 16 h; stronger effect = lower value | activity change, % at 57.5 µM | 4.7% of 360,000 active | AID 743279; in the data active = activity change below about -50%; inconclusive = mostly about -30% to -49%
#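 THP-1 cells pretreated 1 hr with compounds (up to 57.5 uM final), then stimulated with LPS (250 ng/mL final) plus ATP (1.25 mM final); secreted IL-1B measured by AlphaLISA after 16 hr, decreased signal indicating inhibition.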
# S2 tox: cell viability loss in ATXN counter-screen; Potency, µM (doses to about 56.7 µM), usual class: cytotoxic; 0.49% of 400,000 active; S2 cells (HEK-293 line with an ATXN2-luciferase reporter) viability, CellTiter-Fluor protease fluorescence, 24 h; note: nearly all actives have a fitted effect of over 40% in size
# ATXN2 expr inh: reduces ATXN2 reporter expression in HEK-293 cells | HEK-293 ATXN2-luciferase reporter, luminescence, 24 h | Potency, µM (doses to about 57 µM), usual class: inhibitors | 0.72% of 360,000 active | AID 1745845; note: nearly all actives have a fitted effect of over 55% in size
#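 ATXN2-luciferase reporter cells (luciferase flanked by upstream and downstream ATXN2 gene portions) were treated 24 h at 37 °C with compounds at up to 57 uM. SteadyGlo luminescence gave expression; GF-AFC fluorescence gave viability.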
# USP2a block: blocks human ubiquitin-specific protease USP2a. O75604. 0.01% of 330,000 active. Potency, µM (doses to about 38.3 µM), hits mostly inhibitors. USP2 core, Ub-CHOP2 coupled fluorogenic reporter, 485/531. AID 463254
# Target sequence (O75604 whole entry, looked up): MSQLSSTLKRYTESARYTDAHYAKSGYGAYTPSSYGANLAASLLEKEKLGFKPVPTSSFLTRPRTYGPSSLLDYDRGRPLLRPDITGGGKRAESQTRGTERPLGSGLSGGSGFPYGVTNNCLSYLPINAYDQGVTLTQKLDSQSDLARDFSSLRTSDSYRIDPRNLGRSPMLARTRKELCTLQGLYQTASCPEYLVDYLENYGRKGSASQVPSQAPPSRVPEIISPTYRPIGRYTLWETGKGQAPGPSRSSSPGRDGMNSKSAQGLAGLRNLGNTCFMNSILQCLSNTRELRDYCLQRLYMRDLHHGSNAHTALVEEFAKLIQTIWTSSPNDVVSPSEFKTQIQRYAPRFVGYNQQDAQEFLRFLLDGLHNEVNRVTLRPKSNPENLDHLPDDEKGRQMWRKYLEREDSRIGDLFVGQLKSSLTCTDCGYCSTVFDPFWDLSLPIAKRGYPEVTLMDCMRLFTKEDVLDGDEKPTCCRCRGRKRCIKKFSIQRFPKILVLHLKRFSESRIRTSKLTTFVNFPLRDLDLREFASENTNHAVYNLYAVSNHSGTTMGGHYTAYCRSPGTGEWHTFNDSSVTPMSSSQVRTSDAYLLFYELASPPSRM
#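 USP2 core (10nM final) preincubated 30min RT with compound in 20mM Tris-HCl pH 8.0, 2mM CaCl2, 2mM beta-mercaptoethanol, 0.05% CHAPS; 25nM Ub-CHOP2 plus 25nM reporter substrate added, fluorescence (Ex485/Em531) read after 60min.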
# USP1-UAF1 inh: inhibitors of human USP1/UAF1 deubiquitinase | O94782 | recombinant USP1/UAF1, Ub-Rhodamine cleavage fluorescence | Potency, µM (highest dose often 57.1 µM), most hits filed as inhibitors | 0.23% of 390,000 active; note: nearly all actives have a fitted effect of over 60% in size
#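 In this screen, compounds sit with the deubiquitinase complex (1nM) for 15 min at room temperature before Ub-Rho is added at 150nM final. Fluorescence rise is then followed for 6 reads every 60 seconds.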
# A number is an active result; 0 = inactive; ? = inconclusive; - = no result shown; + = active, no number; [ ] = dose if it differs, or a comment. Only some compounds are listed: those with a hit (about 4.8% of all), similar ones and a draw of the others. Unless noted, calls come from the whole dose curve; as a rule, active = well fitted curve in the direction sought with a large enough effect; inconclusive = small, poorly fitted or top-dose-only effect, or another doubt; inactive = no such curve, though single readings can be large; an effect the other way counts as inactive or inconclusive.
SMILES,IL-1B inflam inh,S2 tox,ATXN2 expr inh,USP2a block,USP1-UAF1 inh
CC(C(=O)NC1CCCC1)N(C(=O)Cn1nnc(-c2ccc(F)cc2)n1)c1ccccc1F (centres undefined),-66,0,0,0,0
Oc1ccccc1C1N=C(c2ccccc2)NC(c2ccccc2)=N1,-55,0,0,0,0
Cc1ccc(S(=O)(=O)N2CCOCC2)cc1NS(=O)(=O)c1ccc(F)c(F)c1,0,0,0,0,0
Cc1ccc(S(=O)(=O)Nc2cccc(C(=O)NC3CCN(Cc4ccccc4)CC3)c2)cc1F,-66.1,0,0,0,0
CCn1c2ccc(C)cc2c2nnc(SCCN3CCCCC3)nc21,-66.4,0,0,0,0
Cc1ccc(C2=CSC3=NCCN23)c(C)c1,0,0,0,0,0
CCOC(=O)c1sc(NC(=O)CSc2n[nH]c(-c3ccccc3)n2)c(C#N)c1C,0,?,0,0,0
CCCCn1c(Oc2ccc(C(=O)OC)cc2)nc2c1c(=O)n(C)c(=O)n2C,-73.0,0,?,0,0
Oc1[nH]c2c(Cl)cc(Cl)cc2c1N=NC(=S)NCC1CCCO1 (centres undefined),0,?,21.2µM,0,0
COCc1c(C(=O)NCC2CCCN(C)C2)cnn1-c1ncc2c(n1)-c1ccccc1CCC2 (centres undefined),-,0,-,-,-
COc1cc(/C=N\NC(=O)c2ccc(-c3ccccc3)cc2)cc(OC)c1OC(C)=O,-50.0,0,0,0,0
Cc1cc(NC(=O)c2cccs2)n(-c2nc3ccccc3[nH]2)n1,0,0,0,0,?
FC(F)Sc1ccc(NC(=S)NC(c2ccccc2)c2ccccc2)cc1,-68.2,?,-,0,?
CCCCCCC[C@@H](C/C=C/CCC(=O)N(C)C/C(=C/Cl)C/C(=C\C(=O)N1CC(OC)=CC1=O)OC)OC,0,22µM,?,0,?
O=C1Nc2cc(Cl)ccc2Oc2cc(Oc3ccccc3)ccc21,-,0,0,-,0
CC(=O)c1ccc(NC(=O)c2cccc(NC(=O)N3CCSc4ncccc43)c2)cc1,-,-,-,-,0
CCOc1ccc(-c2nnc(SCC(=O)NCc3ccccc3Cl)o2)cc1,-,0,0,-,0
O=C(CCc1ccc(O)cc1)c1c(O)cc(O)cc1O[C@@H]1O[C@H](CO)[C@H](O)[C@H](O)[C@H]1O,-,-,0,-,-
CCOC(=O)[C@]12CCC=C1N(Cc1ccc(Cl)cc1Cl)C(=O)[C@H](CC(=O)NCCCOC)C2,0,0,0,-,-
CCNc1nc(N)c(C(=C(C#N)C#N)c2ccccc2)s1,-75,0,0,0,0
COc1ccc(-c2cc(C(F)F)n3ncc(C(=O)N4CCN5CCCC5C4)c3n2)cc1 (centres undefined),-65,0,0,0,0
CC(C)(C)Nc1nc(SCC(=O)Nc2ccccc2)nc(N2CCOCC2)n1,-90.4,0,0,0,0
COCCn1c(SCC(=O)Nc2ccccc2OC)nc2ccccc2c1=O,0,0,0,0,0
CC(=O)Oc1ccc(/C=N/NC(=O)c2ccc(N(C)S(=O)(=O)c3ccccc3)cc2)cc1,0,0,0,0,0
O=C(c1ccc2c(c1)OCO2)C1CCCN(Cc2cc(F)ccc2-n2cccn2)C1 (centres undefined),0,0,0,0,0
SMILES,IL-1B inflam inh,S2 tox,ATXN2 expr inh,USP2a block,USP1-UAF1 inh
O=S(=O)(Nc1ccc(O)c(Sc2nc3ccccc3s2)c1)c1ccc(F)cc1,0,0,0,0,0
Cc1ccc(-n2nc3c(N4CCC(C(=O)NC(C)c5ccccc5)CC4)nnc(C)c3c2C)cc1 (centres undefined),-,?,0,-,0
COc1ccc(C2c3c(-c4c(C)cc(C)cc4O)n[nH]c3C(=O)N2Cc2ccco2)cc1 (centres undefined),-,17.8µM,?,-,0
c1ccc(CNCCCn2cnc3c(OCc4ccccc4)ncnc32)cc1,0,0,0,-,0
CCN1C(=NCCc2ccccn2)N[C@@H](c2cccc(F)c2)C(C(=O)OC)=C1C,0,0,0,0,0
COc1ccc(C2c3c(-c4ccccc4O)n[nH]c3C(=O)N2Cc2ccco2)cc1 (centres undefined),-74.8,?,0,0,0
CCC(C)Sc1cccc(-c2nc3cc(C)ccn3c2NCc2ccccc2)c1 (centres undefined),-72.5,?,?,0,?
FC(F)(F)c1ccc(NC(=S)NCc2ccccc2)cc1,-62.5,0,0,0,0
Cc1ccc(C2=N/C(=C\c3cccs3)C(=O)N2Nc2ccccc2)cc1,0,?,0,0,?
COc1cccc(N2CCN(c3ncnc4c3[nH]c3ccc(F)cc34)CC2C)c1 (centres undefined),-112,10µM,3.5µM,0,0
Cc1ccc(-c2ccc(/C=N/c3ncn[nH]3)o2)cc1Cl,0,0,15.8µM,0,0
c1ccc(COc2ncnc3c2ncn3CCCN2CCN(Cc3cccc4ccccc34)CC2)cc1,0,?,22µM,-,?
CCCn1c(/C=N/Nc2nc3ccccc3[nH]2)nc2ccccc21,-52,-,?,0,0
Cc1ccc(N2C(=O)CC(N3CCN(c4ccc(F)cc4)CC3)C2=O)c(C)c1 (centres undefined),0,0,0,0,0
O=C(Nc1ccc(Nc2ccccc2)cc1)c1ccc(F)cc1,0,0,-,0,0
COc1ccc(NC(=O)C2CCCN(c3ncnc4c3nc3n4CCCCC3)C2)c(OC)c1 (centres undefined),-,0,0,-,0
O=C(NCCO)C(=O)NCC(c1ccc2c(c1)OCO2)N1CCOCC1 (centres undefined),-,-,-,-,0
c1ccc(-c2cn(-c3ccccc3)c3[n+]2CCS3)cc1,0,0,0,0,0
O=C1c2[nH]nc(-c3ccccc3O)c2C(c2cccc(Br)c2)N1Cc1ccncc1 (centres undefined),-,11.2µM,?,-,0
NC(=O)NS(=O)(=O)Oc1ccccc1,0,0,0,0,0
CN(C)c1nc(N/N=C\c2ccc(Cl)c([N+](=O)[O-])c2)nc(Nc2ccc(F)cc2)n1,-90,0,?,-,0
CN(C)C(=O)c1ccc(S(=O)(=O)c2ccc(NC(=O)[C@@](C)(O)C(F)(F)F)c(Cl)c2)cc1,-,-,0,-,-
O=C(COC(=O)c1ccccc1C(=O)c1ccc(Cl)c([N+](=O)[O-])c1)NC1CCCCCC1,-107.4,-,?,0,0
CN(C)c1ccc(CNc2nc(-c3ccco3)nn2C(=O)c2cccc([N+](=O)[O-])c2)cc1,-,0,0,-,0
CCc1nc(N2CCN(C(C)=O)CC2)c2c3c(sc2n1)CC(C(C)(C)C)CC3 (centres undefined),0,?,-,0,0
SMILES,IL-1B inflam inh,S2 tox,ATXN2 expr inh,USP2a block,USP1-UAF1 inh
Cc1noc2ncnc(Oc3cc(Cl)ccc3Cl)c12,-102,?,0[11.3 µM],0,0
COc1ccc(/C=C2\CCOC2=O)cc1,0,0,0,0,0
O=C1CC(c2ccc(Cl)cc2)CC(=O)N1,-,0,0,-,-
O=c1cc(CNc2cc(C(F)(F)F)cc(C(F)(F)F)c2)nc2sccn12,-71,0,0,0,0
CCN1C/C(=C/c2ccc(OC)c(O)c2)C(=O)/C(=C/c2ccc(OC)c(O)c2)C1,-72.0,?,-,0,0
O=C(Nc1nccs1)c1cccc(N2C(=O)c3cccc4c([N+](=O)[O-])ccc(c34)C2=O)c1,-106.3,?,?,0,0
